Measured values published in ChEMBL document CHEMBL1961873, “Compounds: GSK PKIS; Assays: Nanosyn kinase panel” (2012).

What was measured:
[1] = biological target: High affinity nerve growth factor receptor (Homo sapiens) (UniProt P04629); conditions: at 1 µM;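 note: each value is the mean percent inhibition of TRKA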
[2] = biological target: BDNF/NT-3 growth factors receptor (Homo sapiens) (UniProt Q16620); conditions: at 0.1 µM
[3] = biological target: BDNF/NT-3 growth factors receptor (Homo sapiens) (UniProt Q16620); conditions: at 1 µM
[4] = biological target: NT-3 growth factor receptor (Homo sapiens) (UniProt Q16288); conditions: at 0.1 µM
[5] = biological target: NT-3 growth factor receptor (Homo sapiens) (UniProt Q16288); conditions: at 1 µM
[6] = biological target: T1, Tyrosine-protein kinase TXK (Homo sapiens) (UniProt P42681); conditions: at 0.1 µM
T1 sequence (whole entry): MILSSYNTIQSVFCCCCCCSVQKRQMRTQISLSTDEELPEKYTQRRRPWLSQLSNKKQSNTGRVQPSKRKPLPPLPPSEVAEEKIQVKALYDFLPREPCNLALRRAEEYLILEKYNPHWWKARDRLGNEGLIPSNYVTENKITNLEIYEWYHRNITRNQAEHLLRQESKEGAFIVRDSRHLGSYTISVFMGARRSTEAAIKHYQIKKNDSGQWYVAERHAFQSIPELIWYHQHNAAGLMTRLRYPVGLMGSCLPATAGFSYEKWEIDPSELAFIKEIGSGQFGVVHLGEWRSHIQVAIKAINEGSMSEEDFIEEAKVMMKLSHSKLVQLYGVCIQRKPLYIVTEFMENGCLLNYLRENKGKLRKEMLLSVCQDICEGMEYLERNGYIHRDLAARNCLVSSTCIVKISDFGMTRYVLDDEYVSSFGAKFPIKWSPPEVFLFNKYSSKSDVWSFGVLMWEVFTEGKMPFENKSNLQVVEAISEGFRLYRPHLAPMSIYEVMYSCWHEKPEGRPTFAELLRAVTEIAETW

[7] = biological target: T1, Tyrosine-protein kinase TXK (Homo sapiens); conditions: at 1 µM
[8] = biological target: Non-receptor tyrosine-protein kinase TYK2 (Homo sapiens) (UniProt P29597); conditions: at 0.1 µM;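 note: each value is a mean of the inhibition readings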
[9] = biological target: T2, Dual specificity protein kinase TTK (Homo sapiens) (UniProt P33981); conditions: at 1 µM;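 note: reported figures are mean TTK inhibition at 1 µM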
T2 sequence (whole entry): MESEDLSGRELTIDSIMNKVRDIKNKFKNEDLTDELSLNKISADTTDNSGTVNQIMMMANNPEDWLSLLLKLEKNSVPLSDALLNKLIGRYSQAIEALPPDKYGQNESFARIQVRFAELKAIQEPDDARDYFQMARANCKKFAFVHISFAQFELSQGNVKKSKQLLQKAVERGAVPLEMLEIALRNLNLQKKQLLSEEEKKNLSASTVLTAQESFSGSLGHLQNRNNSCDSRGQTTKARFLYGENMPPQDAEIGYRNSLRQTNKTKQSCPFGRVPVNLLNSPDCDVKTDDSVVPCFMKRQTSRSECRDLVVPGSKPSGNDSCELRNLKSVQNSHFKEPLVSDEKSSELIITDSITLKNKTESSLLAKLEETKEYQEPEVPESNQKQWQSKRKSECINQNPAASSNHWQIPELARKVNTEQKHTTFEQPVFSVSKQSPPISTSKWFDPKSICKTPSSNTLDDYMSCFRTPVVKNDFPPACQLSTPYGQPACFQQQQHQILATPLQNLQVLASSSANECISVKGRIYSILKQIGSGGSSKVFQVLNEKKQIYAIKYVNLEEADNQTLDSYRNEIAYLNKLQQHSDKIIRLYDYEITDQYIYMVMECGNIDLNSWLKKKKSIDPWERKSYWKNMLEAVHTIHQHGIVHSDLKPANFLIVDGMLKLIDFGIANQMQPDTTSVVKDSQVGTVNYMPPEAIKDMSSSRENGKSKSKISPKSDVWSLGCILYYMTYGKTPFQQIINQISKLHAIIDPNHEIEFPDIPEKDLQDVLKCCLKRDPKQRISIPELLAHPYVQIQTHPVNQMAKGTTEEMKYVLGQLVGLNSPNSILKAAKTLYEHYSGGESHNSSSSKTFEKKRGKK

[10] = biological target: T3, Aurora kinase A (Homo sapiens) (UniProt O14965); conditions: at 0.1 µM
T3 sequence (whole entry): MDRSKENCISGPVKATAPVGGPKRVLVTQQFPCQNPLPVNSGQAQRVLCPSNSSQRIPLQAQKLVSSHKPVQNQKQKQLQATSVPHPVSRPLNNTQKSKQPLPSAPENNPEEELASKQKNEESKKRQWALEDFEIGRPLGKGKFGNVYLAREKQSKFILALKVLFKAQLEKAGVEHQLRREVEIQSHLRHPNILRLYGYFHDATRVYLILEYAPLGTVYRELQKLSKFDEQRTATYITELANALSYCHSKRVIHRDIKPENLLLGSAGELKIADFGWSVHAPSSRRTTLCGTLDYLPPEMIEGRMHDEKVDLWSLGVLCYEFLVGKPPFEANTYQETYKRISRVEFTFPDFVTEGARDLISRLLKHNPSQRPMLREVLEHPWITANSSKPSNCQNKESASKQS

[11] = biological target: T3, Aurora kinase A (Homo sapiens); conditions: at 1 µM
[12] = biological target: Aurora kinase B (Homo sapiens) (UniProt Q96GD4); conditions: at 0.1 µM
[13] = biological target: Aurora kinase B (Homo sapiens) (UniProt Q96GD4); conditions: at 1 µM
[14] = biological target: T4, Aurora kinase C (Homo sapiens) (UniProt Q9UQB9); conditions: at 0.1 µM
T4 sequence (whole entry): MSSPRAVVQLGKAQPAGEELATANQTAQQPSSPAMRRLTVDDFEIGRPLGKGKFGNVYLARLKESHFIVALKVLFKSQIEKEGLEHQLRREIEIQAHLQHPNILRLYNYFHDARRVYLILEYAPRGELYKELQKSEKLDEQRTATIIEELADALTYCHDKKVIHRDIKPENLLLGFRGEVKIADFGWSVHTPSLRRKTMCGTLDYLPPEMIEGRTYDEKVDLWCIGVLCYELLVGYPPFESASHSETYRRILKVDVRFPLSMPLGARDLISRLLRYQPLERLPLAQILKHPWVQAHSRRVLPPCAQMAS

[15] = biological target: T4, Aurora kinase C (Homo sapiens); conditions: at 1 µM
[16] = biological target: Serine/threonine-protein kinase 10 (Homo sapiens) (UniProt O94804); conditions: at 0.1 µM
[17] = biological target: Serine/threonine-protein kinase 10 (Homo sapiens) (UniProt O94804); conditions: at 1 µM
[18] = biological target: T5, Mitogen-activated protein kinase kinase kinase kinase 2 (Homo sapiens) (UniProt Q12851); conditions: at 0.1 µM
T5 sequence (whole entry): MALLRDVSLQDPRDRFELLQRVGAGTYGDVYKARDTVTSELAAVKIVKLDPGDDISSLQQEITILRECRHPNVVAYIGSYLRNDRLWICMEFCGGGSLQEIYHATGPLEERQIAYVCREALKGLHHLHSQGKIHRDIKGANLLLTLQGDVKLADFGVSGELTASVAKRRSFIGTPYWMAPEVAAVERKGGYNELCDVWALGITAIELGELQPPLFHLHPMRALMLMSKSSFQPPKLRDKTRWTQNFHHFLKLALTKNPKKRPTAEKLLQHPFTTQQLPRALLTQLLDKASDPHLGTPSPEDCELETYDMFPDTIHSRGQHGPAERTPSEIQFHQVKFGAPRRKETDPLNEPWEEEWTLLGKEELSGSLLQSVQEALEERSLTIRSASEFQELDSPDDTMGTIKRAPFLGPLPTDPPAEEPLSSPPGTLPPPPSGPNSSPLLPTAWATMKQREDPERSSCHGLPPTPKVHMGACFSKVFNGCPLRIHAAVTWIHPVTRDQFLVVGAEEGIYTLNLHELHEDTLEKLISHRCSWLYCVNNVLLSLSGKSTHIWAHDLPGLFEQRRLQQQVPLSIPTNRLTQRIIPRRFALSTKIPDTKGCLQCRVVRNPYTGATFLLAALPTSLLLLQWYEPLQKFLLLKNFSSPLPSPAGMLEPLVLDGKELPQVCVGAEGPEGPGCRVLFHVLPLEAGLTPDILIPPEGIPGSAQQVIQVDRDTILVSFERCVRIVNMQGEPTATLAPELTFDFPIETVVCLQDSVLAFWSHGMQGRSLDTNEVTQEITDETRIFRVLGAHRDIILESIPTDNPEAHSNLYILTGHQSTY

[19] = biological target: T5, Mitogen-activated protein kinase kinase kinase kinase 2 (Homo sapiens); conditions: at 1 µM
[20] = biological target: Mitogen-activated protein kinase kinase kinase kinase 4 (Homo sapiens) (UniProt O95819); conditions: at 0.1 µM

Aurora kinase B (Homo sapiens), sequence (Q96GD4 whole entry): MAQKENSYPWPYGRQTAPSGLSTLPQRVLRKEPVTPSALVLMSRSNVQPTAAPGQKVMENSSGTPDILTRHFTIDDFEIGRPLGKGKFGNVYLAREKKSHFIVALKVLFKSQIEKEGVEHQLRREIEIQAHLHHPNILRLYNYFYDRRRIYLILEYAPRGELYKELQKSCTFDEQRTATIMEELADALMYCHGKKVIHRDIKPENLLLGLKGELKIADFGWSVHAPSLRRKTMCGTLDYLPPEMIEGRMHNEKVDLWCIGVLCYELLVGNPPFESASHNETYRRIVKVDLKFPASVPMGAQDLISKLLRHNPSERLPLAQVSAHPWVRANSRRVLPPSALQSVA
High affinity nerve growth factor receptor (Homo sapiens), sequence (P04629 33-796 limits assumed): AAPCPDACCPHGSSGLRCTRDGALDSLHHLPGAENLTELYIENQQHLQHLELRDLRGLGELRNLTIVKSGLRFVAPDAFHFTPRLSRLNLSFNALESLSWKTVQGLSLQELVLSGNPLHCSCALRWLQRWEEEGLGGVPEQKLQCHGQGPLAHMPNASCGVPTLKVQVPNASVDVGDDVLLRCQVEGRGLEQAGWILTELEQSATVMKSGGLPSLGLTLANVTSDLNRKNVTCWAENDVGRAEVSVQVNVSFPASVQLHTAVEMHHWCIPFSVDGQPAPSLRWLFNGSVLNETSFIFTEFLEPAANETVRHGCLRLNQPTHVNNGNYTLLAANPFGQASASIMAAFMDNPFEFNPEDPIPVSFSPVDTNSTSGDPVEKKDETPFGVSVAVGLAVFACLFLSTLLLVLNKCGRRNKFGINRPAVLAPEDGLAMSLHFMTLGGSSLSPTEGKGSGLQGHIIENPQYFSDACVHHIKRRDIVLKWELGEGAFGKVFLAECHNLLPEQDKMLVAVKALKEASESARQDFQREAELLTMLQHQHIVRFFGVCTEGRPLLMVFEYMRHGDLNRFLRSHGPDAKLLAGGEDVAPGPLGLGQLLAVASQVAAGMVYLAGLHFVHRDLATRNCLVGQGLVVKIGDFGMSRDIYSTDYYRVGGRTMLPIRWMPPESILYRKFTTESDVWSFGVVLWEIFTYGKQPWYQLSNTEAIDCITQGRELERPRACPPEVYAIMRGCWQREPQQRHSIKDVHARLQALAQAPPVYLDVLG
Non-receptor tyrosine-protein kinase TYK2 (Homo sapiens), sequence (P29597 whole entry): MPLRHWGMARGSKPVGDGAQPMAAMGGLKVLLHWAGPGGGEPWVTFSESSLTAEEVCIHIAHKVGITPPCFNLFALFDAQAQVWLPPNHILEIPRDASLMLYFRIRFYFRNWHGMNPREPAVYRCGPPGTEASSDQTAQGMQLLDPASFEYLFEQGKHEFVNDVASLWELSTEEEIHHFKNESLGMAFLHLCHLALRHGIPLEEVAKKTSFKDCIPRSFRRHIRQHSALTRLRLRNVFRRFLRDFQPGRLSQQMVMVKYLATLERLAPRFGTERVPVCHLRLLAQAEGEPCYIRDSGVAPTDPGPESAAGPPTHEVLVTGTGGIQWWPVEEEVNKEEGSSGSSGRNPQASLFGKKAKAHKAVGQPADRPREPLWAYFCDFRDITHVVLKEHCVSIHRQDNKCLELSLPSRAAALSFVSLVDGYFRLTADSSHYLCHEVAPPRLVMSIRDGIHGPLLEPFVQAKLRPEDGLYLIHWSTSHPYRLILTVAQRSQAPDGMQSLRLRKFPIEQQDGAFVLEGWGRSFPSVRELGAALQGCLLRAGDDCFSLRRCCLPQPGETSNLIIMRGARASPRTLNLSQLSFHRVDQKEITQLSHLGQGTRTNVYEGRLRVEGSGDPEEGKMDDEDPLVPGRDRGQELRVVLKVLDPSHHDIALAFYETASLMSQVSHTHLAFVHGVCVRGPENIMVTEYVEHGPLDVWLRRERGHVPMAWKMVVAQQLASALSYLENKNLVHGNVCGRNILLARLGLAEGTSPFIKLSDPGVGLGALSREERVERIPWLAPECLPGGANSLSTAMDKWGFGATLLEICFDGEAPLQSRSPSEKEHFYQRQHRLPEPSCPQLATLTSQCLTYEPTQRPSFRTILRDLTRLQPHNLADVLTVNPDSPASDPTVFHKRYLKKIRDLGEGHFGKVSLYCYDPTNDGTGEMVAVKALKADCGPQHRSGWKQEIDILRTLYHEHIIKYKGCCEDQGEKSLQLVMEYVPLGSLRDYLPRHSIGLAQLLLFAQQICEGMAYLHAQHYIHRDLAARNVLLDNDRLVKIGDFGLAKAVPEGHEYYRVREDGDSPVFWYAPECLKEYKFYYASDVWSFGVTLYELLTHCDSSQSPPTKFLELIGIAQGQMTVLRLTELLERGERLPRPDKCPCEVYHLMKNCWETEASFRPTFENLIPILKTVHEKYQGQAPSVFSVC
Serine/threonine-protein kinase 10 (Homo sapiens), sequence (O94804 whole entry, looked up): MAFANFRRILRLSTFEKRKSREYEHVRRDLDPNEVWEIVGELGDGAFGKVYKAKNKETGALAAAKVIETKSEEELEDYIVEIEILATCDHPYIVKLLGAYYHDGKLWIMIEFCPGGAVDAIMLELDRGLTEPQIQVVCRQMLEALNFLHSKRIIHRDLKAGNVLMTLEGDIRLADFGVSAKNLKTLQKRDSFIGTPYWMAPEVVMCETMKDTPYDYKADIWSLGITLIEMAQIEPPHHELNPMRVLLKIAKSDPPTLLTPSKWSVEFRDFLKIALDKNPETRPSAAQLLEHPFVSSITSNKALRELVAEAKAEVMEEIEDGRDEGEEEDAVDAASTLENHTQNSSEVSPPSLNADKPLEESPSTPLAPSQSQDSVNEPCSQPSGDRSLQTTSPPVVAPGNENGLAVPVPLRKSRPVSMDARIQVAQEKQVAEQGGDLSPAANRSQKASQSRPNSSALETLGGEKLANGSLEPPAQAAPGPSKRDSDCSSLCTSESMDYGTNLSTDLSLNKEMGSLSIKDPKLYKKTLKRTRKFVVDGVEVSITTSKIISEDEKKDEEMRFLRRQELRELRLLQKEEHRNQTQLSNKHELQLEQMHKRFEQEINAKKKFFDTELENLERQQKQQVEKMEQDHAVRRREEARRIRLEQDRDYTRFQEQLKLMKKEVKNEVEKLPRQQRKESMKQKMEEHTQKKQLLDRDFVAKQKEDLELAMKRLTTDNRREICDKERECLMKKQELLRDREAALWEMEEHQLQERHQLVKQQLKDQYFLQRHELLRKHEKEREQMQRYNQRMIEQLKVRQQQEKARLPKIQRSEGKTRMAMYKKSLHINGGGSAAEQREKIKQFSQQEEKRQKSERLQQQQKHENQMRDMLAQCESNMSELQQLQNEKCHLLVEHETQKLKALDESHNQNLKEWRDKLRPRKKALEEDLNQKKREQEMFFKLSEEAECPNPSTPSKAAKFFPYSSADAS
BDNF/NT-3 growth factors receptor (Homo sapiens), sequence (Q16620 32-822 limits assumed): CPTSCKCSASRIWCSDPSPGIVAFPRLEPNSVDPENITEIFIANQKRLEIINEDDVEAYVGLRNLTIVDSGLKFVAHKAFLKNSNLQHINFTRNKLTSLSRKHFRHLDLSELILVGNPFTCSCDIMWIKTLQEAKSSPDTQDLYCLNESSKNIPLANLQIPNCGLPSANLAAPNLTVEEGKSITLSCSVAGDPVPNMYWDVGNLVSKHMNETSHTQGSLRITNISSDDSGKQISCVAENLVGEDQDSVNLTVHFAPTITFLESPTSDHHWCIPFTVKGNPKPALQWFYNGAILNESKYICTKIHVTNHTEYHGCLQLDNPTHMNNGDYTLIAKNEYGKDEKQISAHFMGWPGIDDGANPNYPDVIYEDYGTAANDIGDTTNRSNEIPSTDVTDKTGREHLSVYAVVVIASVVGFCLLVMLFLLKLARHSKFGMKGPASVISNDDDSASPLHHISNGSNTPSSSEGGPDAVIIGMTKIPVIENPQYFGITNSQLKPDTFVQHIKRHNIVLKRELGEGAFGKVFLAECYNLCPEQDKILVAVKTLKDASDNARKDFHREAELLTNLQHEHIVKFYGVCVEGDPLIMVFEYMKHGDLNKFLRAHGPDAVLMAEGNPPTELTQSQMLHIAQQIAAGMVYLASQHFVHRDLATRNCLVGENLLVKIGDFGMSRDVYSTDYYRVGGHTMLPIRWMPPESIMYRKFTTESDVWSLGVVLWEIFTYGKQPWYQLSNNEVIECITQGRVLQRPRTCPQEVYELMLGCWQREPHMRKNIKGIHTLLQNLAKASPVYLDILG
NT-3 growth factor receptor (Homo sapiens), sequence (Q16288 32-839 limits assumed): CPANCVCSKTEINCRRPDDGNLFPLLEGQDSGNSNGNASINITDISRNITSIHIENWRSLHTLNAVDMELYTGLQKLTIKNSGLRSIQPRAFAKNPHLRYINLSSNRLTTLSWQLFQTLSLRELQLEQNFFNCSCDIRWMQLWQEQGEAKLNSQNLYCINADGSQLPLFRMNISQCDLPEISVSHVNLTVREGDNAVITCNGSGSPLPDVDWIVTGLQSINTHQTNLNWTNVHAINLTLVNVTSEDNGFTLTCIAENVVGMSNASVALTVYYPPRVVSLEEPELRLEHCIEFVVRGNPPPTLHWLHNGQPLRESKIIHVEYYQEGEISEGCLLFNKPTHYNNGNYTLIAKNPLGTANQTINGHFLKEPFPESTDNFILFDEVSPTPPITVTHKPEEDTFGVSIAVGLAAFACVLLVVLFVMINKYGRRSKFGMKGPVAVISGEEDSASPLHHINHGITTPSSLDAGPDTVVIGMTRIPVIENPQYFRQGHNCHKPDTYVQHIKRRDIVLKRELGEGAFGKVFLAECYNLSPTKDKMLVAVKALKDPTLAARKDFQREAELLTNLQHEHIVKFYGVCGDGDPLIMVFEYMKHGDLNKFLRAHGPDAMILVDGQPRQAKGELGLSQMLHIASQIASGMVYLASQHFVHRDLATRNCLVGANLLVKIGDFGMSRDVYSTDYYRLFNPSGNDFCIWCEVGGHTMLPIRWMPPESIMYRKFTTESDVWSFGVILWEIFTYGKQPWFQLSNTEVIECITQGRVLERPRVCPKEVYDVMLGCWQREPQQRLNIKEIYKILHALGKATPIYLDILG

SMILES | inhibition [1] [%] | inhibition [2] [%] | inhibition [3] [%] | inhibition [4] [%] | inhibition [5] [%] | inhibition [6] [%] | inhibition [7] [%] | inhibition [8] [%] | inhibition [9] [%] | inhibition [10] [%] | inhibition [11] [%] | inhibition [12] [%] | inhibition [13] [%] | inhibition [14] [%] | inhibition [15] [%] | inhibition [16] [%] | inhibition [17] [%] | inhibition [18] [%] | inhibition [19] [%] | inhibition [20] [%]
COc1ccc(CNC(=O)c2ccc(-c3cc(-c4nnc(C)o4)ccc3C)cc2)cc1 | -1.3 | 1.54 | 4.36 | 2.79 | 5.45 | 3.95 | 3.7 | 0.15 | 6.7 | -0.94 | 4.73 | 5.79 | 6.54 | 2.85 | -5.63 | 13.2 | 20.7 | 4 | 6.93 | 3.14
Fc1ccc(-c2cc(-c3c[nH]nc3-c3ccccn3)ccn2)cc1 | 0.04 | 4.04 | 4.77 | 4.06 | 3.45 | 3.64 | 2.28 | -1.71 | 9.65 | 3.15 | 4.79 | 2.48 | 5.17 | -0.57 | -4.87 | 6.15 | 11.2 | -0.05 | 1.6 | 13.7
CCN(CC)S(=O)(=O)c1ccc(OC)c(Nc2ncc(-c3ccccc3)o2)c1 | 41.5 | 5.72 | 41.5 | 4.27 | 35.2 | 3.92 | 24.9 | -1.59 | 8.57 | 1.61 | 13.9 | 1.33 | 4.64 | 2.12 | -4.34 | 2.55 | 8.37 | 1.18 | 1.77 | 2.08
CN1CCC(n2cnc(-c3ccc(F)cc3)c2-c2ccnc(N)n2)CC1 | 3.59 | 0.4 | 6.74 | 3.47 | 8.74 | 2.63 | 6.31 | -2.21 | -7.5 | 4.64 | 7.96 | 1.08 | 7.37 | 1.63 | 1.25 | 3.39 | 5.28 | 0.79 | 5.37 | 2.95
CNC(=O)c1cccc(C#Cc2cncnc2Nc2ccc(OCc3cccc(F)c3)c(Cl)c2)c1 | 0.53 | 2.25 | 1.08 | 0.94 | 2.86 | 1.86 | 3.33 | -0.77 | 9.1 | 2.9 | 11.8 | -0.67 | 4.77 | 1.94 | -5.97 | 0 | 4.51 | -1.31 | 0.34 | -0.86
COc1cccc(-n2ncc3c(N/N=C/c4ccc(F)cc4)ncnc32)c1 | 4.65 | 3.34 | 4.5 | 3.31 | 6.74 | 4.3 | 8.25 | -4.95 | 10.9 | 2.1 | 18.5 | 4.02 | 12.9 | 2.64 | 3.29 | 6.75 | 10.9 | 0.43 | 0.63 | 5.23
CCn1c(-c2nonc2N)nc2cnc(Oc3cccc(NC(=O)c4ccc(N(C)C)cc4)c3)cc21 | -1.16 | 0.09 | 0.73 | -0.04 | 1.6 | 1.57 | 3.29 | -5.17 | 2.67 | 6.99 | 79.2 | 3.58 | 18.1 | 1.17 | 43.7 | 2.62 | 5.59 | -0.28 | 3.56 | 3.32
CN1CCC(n2cnc(-c3ccc(F)cc3)c2-c2ccnc(Nc3ccccc3)n2)CC1 | 1.74 | 0.31 | 1.95 | 1.52 | 3.75 | 3.25 | 5.32 | 1.84 | 8.53 | 2.13 | 5.7 | 3.55 | 3.9 | 0.71 | -2.98 | 2.62 | 8.59 | 1.51 | 10.3 | 4.88
CS(=O)(=O)CCNCc1ccc(-c2ccc3ncnc(Nc4ccc(OCc5ccccc5)c(C(F)(F)F)c4)c3c2)o1 | -0.59 | 2.63 | 2.63 | 2.74 | 1.42 | -2.21 | 4.38 | -7.44 | 9.83 | 2.91 | 2.77 | 1.73 | 3.4 | -0.38 | 2.61 | 5.07 | 8.24 | 0.85 | 1.46 | 2.98
COc1ccc(-c2cc(-c3c[nH]nc3-c3ccccn3)ccn2)cc1 | 3.12 | 3.7 | 3.9 | 3.2 | 5.62 | 1.77 | 3.18 | -6.95 | 10.5 | 3.7 | 5.58 | 4.41 | 5.71 | 2.12 | -1.66 | 5.75 | 8.57 | 1.74 | 2.15 | 35.5
NC(=O)c1sc(-n2cnc3ccc(C(F)(F)F)cc32)cc1OCc1ccccc1Br | 1.97 | 4.43 | 2.79 | 4.04 | 4.67 | 1.39 | -0.88 | -4.87 | 9.08 | 2.74 | 5.5 | 2.77 | 5.43 | -0.7 | -6.73 | 9.21 | 26 | 0.79 | 8.19 | 4.62
O=C(O[C@H]1CN[C@H](C#Cc2cc3ncnc(Nc4ccc(Cc5ccccc5)cc4)c3s2)C1)N1CCOCC1 | -3.47 | 0.67 | 1.13 | -0.77 | -1.7 | -0.97 | 1.36 | -1.59 | 1.6 | 0 | 1.29 | 1.27 | 2.04 | -0.18 | 5.53 | 3.08 | 7.29 | 0.39 | 0.86 | -0.42
